# The source made the active and inactive calls.
# How the values were obtained:
# [1] = system: Plasmodium falciparum Sir2 (PF13_0152, Sir2A); experiment: Plasmodium falciparum Sir2A binding compounds – biochemical, small-molecule microarray, 635 nm fluorescence, primary screen (AID 1098); settings: fluorescence 635 nm, higher = more signal;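 note: score merges spot fluorescence intensity with its signal-to-noise ratio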
# [2] = probe aDKK1 binding to arrayed compounds – biochemical, biotinylated probe, 635/667 nm fluorescence, primary screen (AID 1099); settings: small-molecule microarray, higher = more signal;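 note: score merges 667nm spot fluorescence with signal to noise across triplicate slides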
# [3] = probe aCHRDL2 binding to arrayed compounds – biochemical, biotinylated probe, 635/667 nm fluorescence, primary screen (AID 1100); settings: small-molecule microarray, higher = more signal
# [4] = change in splice reporter luminescence, either direction, cell-based, HEK293, spliceosome inhibition project, primary screen (AID 1101); settings: HEK293 splicing luciferase reporter, 24 h, higher = more signal, called active from +8 up or from −8 down;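 note: HEK293 cells carrying a splicing-competent luciferase reporter gene; test concentration not given here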
# [5] = biological target: Fibroblast growth factor 10 (Homo sapiens) (UniProt O15520); experiment: compounds binding fibroblast growth factor 10 – biochemical, small-molecule microarray, 635 nm fluorescence, primary screen (AID 1102); settings: FGF10 binding, fluorescence 635 nm, higher = more signal
# [6] = system: glycogen synthase kinase-3 (GSK3A per assay name; protocol says GSK3B); experiment: compounds binding glycogen synthase kinase-3 – biochemical, small-molecule microarray, 635 nm fluorescence, GSK3A, primary screen (AID 1103); settings: fluorescence 635 nm, higher = more signal; note: the record names both GSK3A and GSK3B
# [7] = biological target: Epidermal growth factor receptor (Homo sapiens) (UniProt P00533); experiment: compounds binding epidermal growth factor receptor – biochemical, small-molecule microarray, 635 nm fluorescence, primary screen (AID 1104); settings: EGFR binding, higher = more signal;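 note: score merges 667 nm emission intensity with spot signal to noise over triplicate slides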
# [8] = biological target: Follistatin-related protein 3 (Homo sapiens) (UniProt O95633); experiment: compounds binding follistatin-related protein 3 – biochemical, small-molecule microarray, 635 nm fluorescence, primary screen (AID 1105); settings: FSTL3 binding, higher = more signal;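 note: score merges emission near 667 nm and signal to noise per printed spot across three slides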
# [9] = biological target: Dickkopf-related protein 1 (Homo sapiens) (UniProt O94907); experiment: small molecules binding DKK1 protein – biochemical, small-molecule microarray, 635 nm fluorescence scan, primary screen (AID 1106); settings: higher = more signal;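 note: score merges emission near 667 nm with signal to noise over three replicate slides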
# [10] = system: Inhibin beta A chain (activin A); experiment: small molecules binding activin A – biochemical, small-molecule microarray, 635 nm fluorescence scan, primary screen (AID 1107); settings: INHBA, higher = more signal;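 note: mouse activin A protein probed at 4.33 µg/mL on printed slides; score merges bound-protein fluorescence near 667 nm with spot signal-to-noise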
# [11] = system: Human papillomavirus type 1a protein E7 (residues 44-93); experiment: small molecules binding HPV E7 44-93 – biochemical, small-molecule microarray, residues 44-93, 635 nm fluorescence, primary screen (AID 1108); settings: fluorescence 635 nm, higher = more signal;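 note: E7 fragment applied at 1 µg/mL in TBST for 1 h at 4 C; score combines spot fluorescence with its signal to noise ratio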
# [12] = hepatitis C replication reporter changes, two-sided – Huh7 cells, luciferase reporter, HCV replication inhibitor project, primary screen (AID 1109); settings: Huh7 HCV replicon luciferase reporter, 48 h; higher = more signal;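 note: huh7 hepatoma cells harbouring a luciferase neomycin HCV replicon reporter; luciferase luminescence as measure of HCV replicon replication; test concentration not given here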
# [13] = biological target: Left-right determination factor 2 (Homo sapiens) (UniProt O00292); experiment: small molecules binding LEFTY2 protein – biochemical, small-molecule microarray, 635 nm fluorescence scan, primary screen (AID 1110); settings: higher = more signal
# [14] = biological target: Calmodulin-1 (Homo sapiens) (UniProt P0DP23); experiment: small molecules binding calmodulin-1 with EGTA – biochemical, small-molecule microarray, Cy5-labelled CALM1, profiling panel (AID 1111); settings: Cy5-CALM1 binding fluorescence, higher = more signal;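 note: labelled calmodulin applied in Tris saline Tween buffer holding calcium plus EGTA and DTT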
# [15] = biological target: Calmodulin-1 (Homo sapiens) (UniProt P0DP23); experiment: small molecules binding Ca-loaded calmodulin-1 – biochemical, small-molecule microarray, Cy5-labelled CALM1, plus calcium, artefact control for SMM control-protein annotation, profiling panel (AID 1112); settings: Cy5-CALM1 binding fluorescence, higher = more signal;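 note: score merges spot fluorescence with signal to noise from triplicate slides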
# [16] = probe aWnt5a binding to arrayed compounds – biochemical, biotinylated probe, 635/667 nm fluorescence, primary screen (AID 1113); settings: small-molecule microarray, higher = more signal;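 note: score merges 667 nm fluorescence intensity with signal-to-noise per printed feature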
# [17] = probe aShh binding to arrayed compounds – biochemical, biotinylated probe, 635/667 nm fluorescence, primary screen (AID 1114); settings: small-molecule microarray, higher = more signal;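 note: probe is biotin-labelled aShh protein from a stem cell growth factor screen; measures binding of labelled protein to compounds printed on the slide; score merges feature fluorescence at 667 nm with signal-to-noise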
# [18] = probe aNog binding to arrayed compounds – biochemical, biotinylated probe, 635/667 nm fluorescence, primary screen (AID 1115); settings: small-molecule microarray, higher = more signal;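 note: probe is biotinylated aNog protein used at 0.15 µg/mL for 1 h at 4 C; z-score combines 667 nm fluorescence of each spot with its signal to noise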
# [19] = biological target: Torsin-1A-interacting protein 1 (Homo sapiens) (UniProt Q5JTV8); experiment: compound microarray binding of lysate hLAP1 – cell lysate, small-molecule microarray, COS7 lysate, 635/667 nm fluorescence, primary screen (AID 1116); settings: 635 nm fluorescence, higher = more signal
# [20] = biological target: Alpha-bungarotoxin (Bungarus multicinctus) (UniProt P60615); experiment: compounds binding labelled alpha-BTX control protein – biochemical, small-molecule microarray, Alexa647 label, 635/667 nm fluorescence, artefact control for SMM control protein annotation, profiling panel (AID 1117); settings: alpha-BTX-A647 binding fluorescence, higher = more signal
# Sequence of Alpha-bungarotoxin (Bungarus multicinctus) (P60615 whole entry, looked up): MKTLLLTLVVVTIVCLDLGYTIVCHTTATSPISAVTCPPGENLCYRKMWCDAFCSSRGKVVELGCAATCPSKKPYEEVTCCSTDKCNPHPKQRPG
# Sequence of Epidermal growth factor receptor (Homo sapiens) (P00533 whole entry, looked up): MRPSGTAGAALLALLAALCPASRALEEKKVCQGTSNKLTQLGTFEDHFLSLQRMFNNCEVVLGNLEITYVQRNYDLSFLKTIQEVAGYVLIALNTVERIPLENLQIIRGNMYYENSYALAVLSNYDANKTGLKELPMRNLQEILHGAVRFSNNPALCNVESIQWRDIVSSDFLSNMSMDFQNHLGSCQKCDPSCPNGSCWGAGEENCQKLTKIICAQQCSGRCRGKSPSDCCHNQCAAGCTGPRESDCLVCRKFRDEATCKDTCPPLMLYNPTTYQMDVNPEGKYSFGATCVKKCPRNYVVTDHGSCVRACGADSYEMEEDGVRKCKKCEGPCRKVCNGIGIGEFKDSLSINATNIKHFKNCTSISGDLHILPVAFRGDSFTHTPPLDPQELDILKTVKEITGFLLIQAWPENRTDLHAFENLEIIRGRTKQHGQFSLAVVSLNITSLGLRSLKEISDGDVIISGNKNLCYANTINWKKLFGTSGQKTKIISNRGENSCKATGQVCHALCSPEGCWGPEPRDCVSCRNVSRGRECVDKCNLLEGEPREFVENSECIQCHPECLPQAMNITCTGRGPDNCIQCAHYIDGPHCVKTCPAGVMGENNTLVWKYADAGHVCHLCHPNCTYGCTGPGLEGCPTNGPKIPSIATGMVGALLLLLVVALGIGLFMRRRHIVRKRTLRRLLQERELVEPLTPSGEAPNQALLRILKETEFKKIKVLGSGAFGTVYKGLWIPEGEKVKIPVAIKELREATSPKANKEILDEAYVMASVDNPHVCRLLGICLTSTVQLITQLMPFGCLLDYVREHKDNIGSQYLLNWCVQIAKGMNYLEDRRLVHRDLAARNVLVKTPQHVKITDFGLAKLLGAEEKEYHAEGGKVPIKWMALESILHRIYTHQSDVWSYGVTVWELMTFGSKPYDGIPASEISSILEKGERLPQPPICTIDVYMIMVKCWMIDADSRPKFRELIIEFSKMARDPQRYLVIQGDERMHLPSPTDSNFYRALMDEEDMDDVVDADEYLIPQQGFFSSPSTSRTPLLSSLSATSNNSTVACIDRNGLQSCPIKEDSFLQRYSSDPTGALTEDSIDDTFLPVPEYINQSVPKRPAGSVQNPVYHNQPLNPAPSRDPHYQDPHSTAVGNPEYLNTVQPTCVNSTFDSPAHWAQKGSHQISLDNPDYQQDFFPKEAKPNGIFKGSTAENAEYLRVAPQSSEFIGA
# Sequence of Left-right determination factor 2 (Homo sapiens) (O00292 whole entry, looked up): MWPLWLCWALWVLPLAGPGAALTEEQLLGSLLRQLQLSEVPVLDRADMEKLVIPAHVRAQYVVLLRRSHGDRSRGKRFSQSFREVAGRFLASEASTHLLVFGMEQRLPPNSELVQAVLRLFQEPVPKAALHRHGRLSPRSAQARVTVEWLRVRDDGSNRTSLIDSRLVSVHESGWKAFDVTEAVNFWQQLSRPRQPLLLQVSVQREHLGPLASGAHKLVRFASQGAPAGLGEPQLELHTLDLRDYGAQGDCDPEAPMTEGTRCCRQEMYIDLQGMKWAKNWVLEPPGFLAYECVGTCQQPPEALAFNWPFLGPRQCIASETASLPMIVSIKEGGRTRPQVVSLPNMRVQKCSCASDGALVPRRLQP
# Sequence of Follistatin-related protein 3 (Homo sapiens) (O95633 whole entry, looked up): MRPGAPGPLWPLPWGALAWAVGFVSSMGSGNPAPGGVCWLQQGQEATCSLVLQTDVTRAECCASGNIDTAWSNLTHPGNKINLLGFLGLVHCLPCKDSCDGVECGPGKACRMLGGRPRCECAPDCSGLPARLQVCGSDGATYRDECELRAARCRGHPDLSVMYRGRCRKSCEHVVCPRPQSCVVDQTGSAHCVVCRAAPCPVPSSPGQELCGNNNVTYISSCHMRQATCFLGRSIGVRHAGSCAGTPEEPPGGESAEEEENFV
# Sequence of Fibroblast growth factor 10 (Homo sapiens) (O15520 whole entry, looked up): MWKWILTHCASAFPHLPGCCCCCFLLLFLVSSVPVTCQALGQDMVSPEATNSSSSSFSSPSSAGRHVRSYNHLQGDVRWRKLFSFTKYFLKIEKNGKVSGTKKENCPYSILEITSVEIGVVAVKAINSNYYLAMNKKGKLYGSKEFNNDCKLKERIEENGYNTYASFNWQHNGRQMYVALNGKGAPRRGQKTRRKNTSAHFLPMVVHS
# Sequence of Dickkopf-related protein 1 (Homo sapiens) (O94907 whole entry, looked up): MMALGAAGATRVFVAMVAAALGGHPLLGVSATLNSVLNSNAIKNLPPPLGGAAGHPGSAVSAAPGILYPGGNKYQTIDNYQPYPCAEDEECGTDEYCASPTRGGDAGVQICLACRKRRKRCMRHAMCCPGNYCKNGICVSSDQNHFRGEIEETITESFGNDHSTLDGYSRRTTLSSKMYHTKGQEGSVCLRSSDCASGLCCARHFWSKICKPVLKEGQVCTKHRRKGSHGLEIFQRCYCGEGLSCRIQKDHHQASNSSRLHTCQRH
# Sequence of Torsin-1A-interacting protein 1 (Homo sapiens) (Q5JTV8 whole entry, looked up): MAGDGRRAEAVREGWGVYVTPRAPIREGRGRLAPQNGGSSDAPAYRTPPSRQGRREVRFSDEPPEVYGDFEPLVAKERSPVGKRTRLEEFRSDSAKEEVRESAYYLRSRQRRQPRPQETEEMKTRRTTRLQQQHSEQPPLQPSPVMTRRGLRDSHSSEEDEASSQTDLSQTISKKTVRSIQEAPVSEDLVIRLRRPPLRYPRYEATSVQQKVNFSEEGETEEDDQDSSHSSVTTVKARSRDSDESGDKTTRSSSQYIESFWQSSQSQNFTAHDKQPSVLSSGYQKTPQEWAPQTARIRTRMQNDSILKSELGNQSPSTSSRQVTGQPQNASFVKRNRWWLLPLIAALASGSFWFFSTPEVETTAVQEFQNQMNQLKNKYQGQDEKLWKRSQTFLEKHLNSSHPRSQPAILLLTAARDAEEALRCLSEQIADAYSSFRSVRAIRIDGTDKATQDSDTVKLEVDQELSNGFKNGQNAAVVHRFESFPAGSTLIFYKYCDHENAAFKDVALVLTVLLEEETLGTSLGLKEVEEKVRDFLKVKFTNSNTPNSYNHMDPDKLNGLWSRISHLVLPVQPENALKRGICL
SMILES,composite z-score [1],composite z-score [2],composite z-score [3],z-score [4],composite z-score [5],composite z-score [6],composite z-score [7],composite z-score [8],composite z-score [9],composite z-score [10],composite z-score [11],z-score [12],composite z-score [13],composite z-score [14],composite z-score [15],composite z-score [16],composite z-score [17],composite z-score [18],composite z-score [19],composite z-score [20]
Cc1ccc(S(=O)(=O)N2CC(C(=O)O)=CCC2c2ccccc2)cc1 (stereo not given),1.11,0.133,0.696,0.566 (inactive),-0.265,-0.5,-0.638,-0.95,-1.6,-0.538,0.467,-0.212,-1.58,0.0207,0.52,0.173,0.0639,-0.468,0.505,0.277
COc1ccc(C#Cc2ccc3c(c2)[C@]2(C(=O)N3)[C@H](C(=O)N3CCc4cc(OC)c(OC)cc4C3)[C@H]3C(=O)O[C@H](c4ccccc4)[C@H](c4ccccc4)N3[C@@H]2c2ccc(OCCO)cc2)cc1,1.07,-0.029,-0.13,0.8 (inactive),1.29,1.27,0.504,1.08,0.671,0.0787,1.39,-0.864,0.483,0.861,-0.0312,0.027,0.0469,-0.551,0.692,0.992
COc1ccc([Si](C)(C)[C@H]2[C@H](CC(=O)N(CCO)Cc3ccccc3)O[C@@]3(C(=O)N(Cc4cccc(N5C(=O)c6cccc7cccc5c67)c4)c4ccccc43)[C@@H]2C)cc1,0.803,-0.534,0.0901,-2.5 (inactive),0.158,0.0107,0.148,0.303,0.491,0.9,0.9,-4.25,0.45,0.847,-0.0174,-0.107,-0.165,0.0857,0.389,0.942
O=c1cccc(-c2cccc3ccccc23)o1,1.06,0.849,1.23,0.873 (inactive),-0.52,-0.274,-1.18,-0.218,-0.951,1.46,-0.285,-0.497,-0.905,0.088,0.33,-0.0751,-0.138,1.25,0.78,0.541
COCCOC(=O)N1C(=O)[C@@]2(c3cc(C#Cc4ccc(OC)cc4)ccc31)[C@H](c1ccc(OCCO)cc1)N1[C@H](c3ccccc3)[C@H](c3ccccc3)OC(=O)[C@H]1[C@@H]2C(=O)N1CCc2cc(OC)c(OC)cc2C1,1.41,-0.126,-0.227,-0.355 (inactive),0.812,1.12,0.463,1.3,0.435,0.273,1.22,-0.603,0.493,0.784,0.458,-0.203,-0.0824,-0.0602,0.705,0.571
CCCNC(=O)[C@@]1(c2ccc([N+](=O)[O-])cc2)CC(=O)N(CC23CC4CC(CC(C4)C2)C3)[C@@H]1c1ccc(CO)cc1I,0.441,0.563,0.195,1.58 (inactive),0.193,0.588,0.27,0.236,0.0305,0.655,0.0836,-3.32,0.152,0.838,0.94,-0.0303,0.166,0.431,-0.421,0.695
NC(=O)[C@@]1(CCS(=O)(=O)c2ccccc2)N=C(c2ccc(OCCCO)cc2)O[C@H]1c1ccccc1,1.28,0.518,0.7,-0.675 (inactive),1.08,0.953,-0.151,-0.437,0.015,0.564,1.49,-2.05,-0.38,1.37,0.699,0.0845,0.396,1.28,1.89,1.42
COc1ccc(C(=O)Nc2cccc(CN3C(=O)[C@@]4(O[C@@H](CC(=O)N5Cc6ccccc6C[C@H]5CO)[C@H]([Si](C)(C)c5ccc(OC)cc5)[C@H]4C)c4ccccc43)c2)cc1,1.42,-0.287,-0.0642,-1.14 (inactive),0.639,0.363,0.978,1.24,1.11,0.551,-0.296,-3.74,0.904,-0.0023,-0.68,-0.0643,0.353,0.118,0.965,1.27
O=C(CS)NCCCCCNC(=O)[C@H]1C[C@H]2C(=O)N[C@@H](Cc3ccccc3)C(=O)N2[C@H]1c1cccc(OCCO)c1,1.4,0.185,0.373,0.101 (inactive),1.41,1.36,0.98,1.42,1.61,0.597,0.729,-0.24,1.03,-0.137,-0.358,0.0388,-0.153,-0.259,1.12,0.656
C=CCN1Cc2ccccc2C[C@@]2(COC(c3ccc(OCCCO)cc3)=N2)C1=O,1.03,1.02,1.15,-1.13 (inactive),0.489,0.597,0.437,0.68,0.644,1.59,1.42,-0.908,0.588,0.175,-0.583,0.0633,0.13,0.373,1.33,0.34
[N-]=[N+]=NCc1ccccc1C[C@]1(C(=O)N2CCOCC2)N=C(c2ccc(OCCCO)cc2)O[C@H]1c1ccccc1,0.947,0.102,0.904,-1.18 (inactive),1.39,0.551,-0.458,0.223,-0.774,0.275,1.25,-3.07,-0.712,1.4,0.886,-0.0203,0.207,-0.376,0.68,1.02
C=C(COC)C(=O)CC[C@@H](OC(=O)c1ccccc1-c1ccccc1C(=O)O)c1ccc(CO)o1,1.51,-0.4,-0.69,-1.24 (inactive),1.57,0.464,0.109,0.399,1.14,0.466,0.512,-4.48,1.01,1.63,0.417,-0.256,-0.34,-0.251,0.709,0.206
C=C(CCCC)C(=O)CC[C@H](OC(=O)c1ccccc1-c1ccccc1C(=O)O)c1ccc(CO)o1,1.15,-0.28,-0.635,0.144 (inactive),1.51,1.1,0.264,1.2,1.02,0.64,1.42,-0.872,0.645,0.856,-0.771,-0.0458,-0.108,0.238,0.876,1.65
O=C1O[C@@H](c2ccccc2)[C@@H](c2ccccc2)N2[C@@H](c3ccc(O)cc3)[C@]3(C(=O)Nc4ccc(C#CCCO)cc43)[C@@H](C(=O)N3CCCCCCC3)[C@H]12,1.83,1.7,1.07,0.62 (inactive),0.837,0.78,0.201,1.43,0.843,1.67,0.777,-1.18,0.51,2.37,1.05,0.861,-0.116,2.68,3.66,2.14
C[C@]1(C(=O)NCC(F)(F)F)c2ccccc2C(=O)N(Cc2cc(F)cc(C(F)(F)F)c2)[C@H]1c1ccc(CO)cc1,1.54,1.64,0.572,-0.633 (inactive),0.257,-0.12,0.0376,-0.66,-0.609,-0.461,1.05,-0.906,-0.977,1.6,0.302,-0.224,0.0024,0.452,0.729,0.0035
CC1(C)C(=O)C(c2ccccc2)=C2CN3C(=O)N(CCc4ccccc4)C(=O)C3(Cc3ccccc3)C=C21 (stereo not given),0.155,1.06,1.12,0.917 (inactive),0.363,0.182,-0.0726,0.949,-1.03,1.09,1.03,-1.58,-0.0283,1.03,0.9,0.0633,0.375,0.578,-0.0882,1.68
C=CCOC(=O)[C@H]1[C@@H]2C(=O)O[C@@H](c3ccccc3)[C@@H](c3ccccc3)N2[C@@H](c2ccc(OCCOC(=O)[C@H]3C[C@H]4C(=O)N[C@@H](CCCC[N+](C)(C)C)C(=O)N4[C@H]3c3ccc(O)cc3)cc2)[C@]12C(=O)Nc1ccccc12,1.63,-0.194,-0.135,-1.08 (inactive),0.507,-0.112,-0.229,0.563,0.387,-0.196,0.411,-0.581,-0.196,-0.217,-0.687,-0.148,0.0469,-0.32,0.569,0.717
CC(C)(C)OC(=O)CC[C@]1(C(=O)NCC(O)CO)N=C(c2ccc(OCCCO)cc2)O[C@H]1c1ccccc1CN=[N+]=[N-] (stereo not given in full),0.982,1.27,1.33,0.121 (inactive),1.5,0.554,-0.256,0.676,-0.0583,0.487,0.29,1.15,-0.167,2.52,0.909,0.25,0.541,-0.524,3.82,2.42
CN1C(=O)C2C(C1=O)C1C=C(c3ccc(CO)cc3)C2C(C2CC2)N1Cc1sc2ccccc2c1Cl (stereo not given),0.924,-0.197,0.82,0.254 (inactive),1.25,1.33,0.291,0.989,0.473,0.74,0.946,-1.58,0.545,2.06,0.398,0.0561,0.079,-0.186,2.06,2.87
C=C(/C(=C/C[C@@H](OC(=O)c1ccncc1)c1ccc(CO)o1)c1cc(C(=O)OC)ccc1OC)C(C)C,1.32,-0.0623,-0.109,0.614 (inactive),1.3,1.14,0.439,1.13,0.432,-0.0326,0.838,-2.03,0.512,0.224,-0.0294,-0.063,0.0893,0.107,0.815,0.582

# — PubChem BioAssay
